# Compounds without any hit were thinned out: in the full panel of roughly 83,000, 20% have a hit.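 Note: values are percent growth. 100 is the growth of untreated cells, values between 100 and 0 indicate rising inhibition; between -100 and 0 indicates cell death.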 Unmarked numbers belong to inactive results. The source made the active and inactive calls. The calls were made as follows: active = growth percent below 10; inactive = the rest.
# Test system: PC-3 prostate
# Experiment: NCI-60 one-dose screen, 48 h (100 = growth as untreated, 0 = no growth, -100 = all killed)
# Conditions: 10 µM unless noted
row,Compound,growth
1,COc1cc(-c2nnc(-c3nc(-c4cc(OC)c(OC)c(OC)c4)n4ccccc34)o2)ccc1N,69%
2,O=C(Nc1ccc2c(c1)C(=O)c1ccccc1-2)c1ccccc1,92.9%
3,COc1ccc(CNC(=O)c2c(C)n([O-])c3ccc(OC)cc3[n+]2=O)cc1,80.5%
4,N#CC(C#N)C(C#N)C#N,90.4%
5,CC[N+](CCCCCCCCCC[N+](CC)(c1ccccn1)c1ccccn1)(c1ccccn1)c1ccccn1,2.94% (active)
6,CCCCCCCSc1ncnc2[nH]ncc12,78.8%
7,CC(C)N(Cc1ccccc1)c1c(S)ssc1=S,1.17% (active)
8,O=C(NCCNC(=O)Oc1cccc2ccccc12)Oc1cccc2ccccc12,78.5%
9,Cc1[nH]c(=O)[nH]c(=O)c1CCSSCCc1c(C)[nH]c(=O)[nH]c1=O,99.6%
10,CC(C)N(Cc1ccccc1)c1c(Cl)ssc1=O,95.9%
11,COc1cnc2c(c1)C(=O)c1c-2n(CCCN2CCCC2)c(=O)c2cc(F)ccc12,9.68% (active)
12,CSc1nc(-c2ccc(O)cc2O)c2c(=O)[nH]c(Nc3ccc(S(=O)(=O)Nc4nc(C)cc(C)n4)cc3)nc2n1,88%
13,c1ccc(COc2ccc(Nc3ncnc4c3cnn4-c3ccccc3)cc2)cc1,88.5%
14,O=C1/C(=C/c2ccc(F)cc2)Cc2ccccc21,97.8%
15,CC[n+]1c(/C=C/c2ccc(N3CCCC3)cc2)cccc1/C=C/c1ccc(N2CCCC2)cc1,-76.8% (active)
16,ICCC(c1ccccc1)(c1ccccc1)c1ccccc1,49.4%
17,O=C(CSc1nnc(-c2cc(-c3ccccc3)nc3ccccc23)o1)c1ccc(Br)cc1,107%
18,O=c1[nH]c(SCc2ccccc2)nc2nc(Nc3ccc(NC(=S)Nc4ccccc4)cc3)nc(-c3ccc(O)cc3O)c12,82.6%
19,Cc1cc(Cl)ccc1Nc1nc(C(F)(F)F)ccc1C(=O)N/N=C/c1ccc(Cl)cc1,-2.59% (active)
20,Cc1sc2nc3c4ccccc4c(NCCCN(C)C)nn3c(=O)c2c1C,50.9%

row,Compound,growth
1,C[C@H](C(=O)N[C@@H](Cc1ccc(-c2ccccc2)cc1)C(=O)NC1CC(C)(C)NC(C)(C)C1)c1ccc(-c2ccccc2)c(F)c1,-65.5% (active)
2,Cc1csc(C#Cc2cncc(O)c2)n1,106%
3,CN[C@@H]1C(OC2[C@H](O[C@H]3[C@H](O)[C@@H](O)[C@H](N=C(N)N)[C@@H](O)[C@@H]3N=C(N)N)OC(C)[C@]2(O)CO)OC(CO)C(O)C1O (stereo not given in full),108%
4,COCCOCCOCCOCCOc1ccc2c(c1)C(=O)c1nc3ncccc3c(=O)n1-2,-8.58% (active)
5,N#CC1c2ccccc2C=CN1C(=O)N(c1ccccc1)c1ccccc1 (stereo not given),60%
6,Nc1ccc2c(c1)C(=O)c1cc(Cl)c(Cl)cc1-2,74.9%
7,COc1ccc2c(c1)C(=Nc1cc(OC)c(OC)c(OC)c1)C(=O)N2,77.5%
8,CN(C)CCCN=c1cc2c(=O)n(CCCN(C)C)c(=O)c3c(NCCCN(C)C)cc4c(O)n(CCCN(C)C)c(=O)c1c4c3-2,12.1%
9,COc1ccc(-c2cnc(SCC(=O)Nc3ccc(-c4nc5ccccc5s4)cc3)n2-c2ccc(OC)cc2)cc1,97%
10,O=c1[nH]cc(Nc2cc(Cl)c3nonc3c2[N+](=O)[O-])c(=O)[nH]1,92.9%
11,CCOC(=O)Nc1cc(-c2ccc(C)c(NS(C)(=O)=O)c2)nn2c(C)nnc12,23.8%
12,NS(=O)(=O)c1cc2c(cc1Cl)NC=NS2(=O)=O,100%
13,COc1ccc2ncccc2c1Cc1c(OC)ccc2ncccc12,74.6%
14,c1ccc(-c2n(Cc3ccc4ccccc4c3)cc[n+]2Cc2ccc3ccccc3c2)cc1,-58.8% (active)
15,Nc1nc(Nc2ccccc2SSc2ccccc2Nc2nc(N)nc(-c3cccc(Cl)c3)n2)nc(-c2cccc(Cl)c2)n1,83.9%
16,CC1CN(CC(O)c2ccc(Br)cc2)CCO1 (stereo not given),101%
17,CC[C@@H](C)/C=C(C)/C=C/C(=O)c1c(O)c(-c2ccc(O)cc2)cn(OC2CC(=O)CCC(C)OC(=O)CC2O)c1=O (stereo not given in full),34%
18,CCCCc1n(Cc2ccc3ccccc3c2)cc[n+]1Cc1ccc2ccccc2c1,-29.7% (active)
19,COc1cc(/C=C2\SC(N3CCCCC3)=NC2=O)ccc1OCCCCCCOc1ccc(/C=C2\SC(N3CCCCC3)=NC2=O)cc1OC,34%
20,CCCCCCCCN(CCO)CCCCCCCC,99.3%

# — PubChem BioAssay (NCI)
